# Measured values reported in PubChem BioAssay.
# Calls of active or inactive are those of the source.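 The calls were made as follows, unless noted: active = inhibition at or above 50% at 10 µM; inactive = inhibition below 50%.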
# Assays:
# [1] = inhibitors of TNFa-induced NFkB p65 translocation, primary screen, imaging, HUVEC, MLSMR starter and 10KST1 sets (AID 438;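 active = inhibition above 20% together with a positive visual image hit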;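 also: compound added about 3h40 before a 20 min TNFalpha stimulation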;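 as to inhibition: signal is the nuclear over cytoplasmic p65 intensity ratio per well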); conditions: HUVEC TNFa-induced p65 nuclear translocation; cell count: measured here: nuclei count (cytotoxicity indicator), at 2.08 µM; inhibition: at 2 µM, stronger effect = higher value, 0% TNFa-plus-vehicle, 100% no-TNFa wells
# [2] = reduction of polyQ htt aggregates in cells – imaging, exon1htt(103Q)mCFP cells, high-content imaging, primary screen (AID 483;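 active = visual image review flags a hit and inhibition of aggregation exceeds 20%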;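 also: compound exposure lasted 3 days before fixation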;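 as to nuclei count: percent of the per-plate median nuclei count of sample wells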); conditions: exon1htt(103Q)mCFP cell line, aggregate imaging, at 2 µM; inhibition of aggregation: stronger effect = higher value; nuclei count: measured here: cell count, toxicity
# [3] = endothelial E-selectin expression blockers – imaging, HUVEC, immunofluorescence, MLSMR starter and 10KST1 sets, primary screen (AID 487;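 active = visually confirmed hit in the image check and inhibition above 20%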;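 as to inhibition: signal is fraction of cell area covered by stained E-selectin grains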;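 as to nuclei count: 100% = median nuclei count of all wells on the same plate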); conditions: HUVEC TNFalpha-induced E-selectin immunofluorescence imaging, at 2 µM; inhibition: stronger effect = higher value; nuclei count: measured here: cell number, toxicity
# [4] = molecular target: Voltage-gated potassium channel subunit beta-2 (Rattus norvegicus) (UniProt P62483); assay: inhibitors of rat Kvbeta2 reductase activity – biochemical, NADPH fluorescence, primary screen (AID 622;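 active = fluorescence slope higher than the sample average by over 3 SD, cut at about -0.22 in these data, passing the limit was not always enough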;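 also: slope of raw intensity against log time taken from 70 to 1610 s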); conditions: recombinant KvBeta, 4-cyanobenzaldehyde reduction, at 10 µM, stronger effect = higher value
# [5] = molecular target: Voltage-gated potassium channel subunit beta-2 (Rattus norvegicus) (UniProt P62483); assay: enhancers of rat Kvbeta2 NADPH turnover – biochemical, NADPH fluorescence, primary screen (AID 623;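 active = NADPH fluorescence slope more negative than the mean of all samples by about 3 SD, 99.7% confidence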;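 also: fluorescence intensity change per second fitted from 20 to 320 s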); conditions: Recombinant KvBeta, NADPH fluorescence decrease slope, 10 min; at 10 µM; stronger effect = lower value
# [6] = molecular target: Alpha-2C adrenergic receptor (Homo sapiens) (UniProt P18825); assay: compounds altering alpha2C-coupled GIRK flux – cell-based, HEK293 alpha2C/GIRK1/2, thallium flux, primary screen (AID 624;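 active = fluorescence slope after compound addition differing from the mean of all screened samples at 99.7% confidence, in either direction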;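 also: slope of fluorescence ratio to pre-addition baseline per second over 15 to 24 s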); conditions: thallium flux BTC fluorescence, at 10 µM, actives lie on both sides
# [7] = blockers of RIG-like receptor reporter activation – cell-based, Sendai virus stimulus, luciferase, 10K MLSCN set, TLR/RLR signaling modifier project, primary screen (AID 602276); conditions: HEK293 RL24 IRF3 luciferase reporter, at 10 µM, stronger effect = higher value;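 also: firefly luciferase from ISG56 promoter only with Renilla not read in this screen; 0% = Sendai virus plus DMSO and 100% = medium plus DMSO without virus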
# [8] = TLR3 IRF3 reporter activation blockers – cell-based, poly I:C stimulus, luciferase, 10K MLSCN set, primary screen (AID 602277;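 active = inhibition of the reporter signal at or above 50%; inactive = inhibition below 50%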); conditions: HEK293-TLR3 RL24 IRF3 luciferase reporter, at 10 µM, stronger effect = higher value
# Chain of Alpha-2C adrenergic receptor (Homo sapiens) (P18825 whole entry, looked up): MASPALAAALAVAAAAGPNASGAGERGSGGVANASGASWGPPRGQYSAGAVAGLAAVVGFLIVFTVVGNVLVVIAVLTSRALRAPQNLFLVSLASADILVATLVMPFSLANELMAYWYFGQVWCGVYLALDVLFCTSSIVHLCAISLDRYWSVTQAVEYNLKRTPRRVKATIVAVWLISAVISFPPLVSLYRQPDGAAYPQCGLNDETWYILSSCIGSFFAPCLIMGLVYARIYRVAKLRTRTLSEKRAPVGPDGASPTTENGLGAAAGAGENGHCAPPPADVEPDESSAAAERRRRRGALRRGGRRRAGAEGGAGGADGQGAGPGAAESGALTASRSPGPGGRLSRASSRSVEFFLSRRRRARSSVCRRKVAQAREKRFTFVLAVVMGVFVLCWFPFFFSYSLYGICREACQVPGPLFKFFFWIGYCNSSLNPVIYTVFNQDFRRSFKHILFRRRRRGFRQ
# Chain of Voltage-gated potassium channel subunit beta-2 (Rattus norvegicus) (P62483 whole entry, looked up): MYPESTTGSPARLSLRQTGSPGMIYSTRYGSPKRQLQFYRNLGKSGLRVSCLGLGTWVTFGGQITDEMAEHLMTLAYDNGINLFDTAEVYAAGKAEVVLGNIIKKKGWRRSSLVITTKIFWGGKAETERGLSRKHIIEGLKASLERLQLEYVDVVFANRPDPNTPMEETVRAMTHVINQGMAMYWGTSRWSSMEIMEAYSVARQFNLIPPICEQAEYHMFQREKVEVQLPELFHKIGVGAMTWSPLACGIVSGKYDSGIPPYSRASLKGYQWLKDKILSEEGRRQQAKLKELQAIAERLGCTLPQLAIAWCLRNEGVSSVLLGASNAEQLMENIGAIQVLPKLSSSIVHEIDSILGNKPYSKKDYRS
Compound,cell count [1],inhibition [1],inhibition of aggregation [2],nuclei count [2] [%],inhibition [3],nuclei count [3] [%],fluorescence slope [4],NADPH fluorescence slope [5],slope [6],inhibition [7],inhibition [8]
CCn1c(SCc2cccc(C(F)(F)F)c2)nnc1-c1ccco1,616,4.8% (inactive),4.5% (inactive),94.1,-15.2% (inactive),104,-0.414 (inactive),-3.6e-05 (inactive),0.00568 (inactive),13.2% (inactive),3.48% (inactive)
Cc1cc(C)n2cc(CSc3nnnn3C)nc2n1,532,-36.9% (inactive),9.5% (inactive),106,36.6% (inactive),65.8,-0.256 (inactive),-4.3e-06 (inactive),0.00505 (inactive),15.1% (inactive),19.7% (inactive)
COc1cccc(S(=O)(=O)Nc2ccc(C(=O)N3CCN(C(=O)c4ccco4)CC3)cc2)c1,448,-3.9% (inactive),-8% (inactive),108,-65.5% (inactive),124,-0.507 (inactive),-3.8e-05 (inactive),0.00603 (inactive),8.1% (inactive),7.91% (inactive)
CC(=O)Nc1ccc(S(=O)(=O)CCC#N)cc1,424,7.2% (inactive),2.2% (inactive),90.4,-113% (inactive),107,-0.482 (inactive),-3.9e-05 (inactive),0.00638 (inactive),11.9% (inactive),20% (inactive)
COc1ccc(OC)c(S(=O)(=O)N2CCN(c3c(C)cccc3C)CC2)c1,622,1.1% (inactive),30.2% (inactive),111,-9.3% (inactive),102,-0.541 (inactive),-4.7e-05 (inactive),0.00796 (inactive),9.96% (inactive),30.5% (inactive)
CCOc1ccc(-c2nc(C#N)c(N3CCCCCC3)o2)cc1,759,6% (inactive),11.5% (inactive),110,-122% (inactive),114,-0.579 (inactive),-1.9e-05 (inactive),0.0066 (inactive),-2.19% (inactive),4.25% (inactive)
COc1ccc2c(c1OC)C(=O)OC2CC(=O)c1ccc(O)cc1 (stereo unspecified),556,-1.1% (inactive),-3.9% (inactive),114,43.4% (inactive),42.6,-0.447 (inactive),-4.1e-05 (inactive),0.00258 (inactive),4.78% (inactive),26.9% (inactive)
CC1(C)CC(=O)C(C#N)=C(NCCCO)C1,471,5% (inactive),-2.8% (inactive),98.2,42.4% (inactive),109,-0.536 (inactive),-3.8e-05 (inactive),0.00419 (inactive),11.1% (inactive),9.83% (inactive)
CCOc1cc(/C=N/n2cnnc2)cc(Br)c1O,819,4.2% (inactive),-15.3% (inactive),100,-30.9% (inactive),124,-0.381 (inactive),-4.4e-06 (inactive),0.00481 (inactive),13.1% (inactive),7.19% (inactive)
Cc1c(C(=O)NC2CCCc3ccccc32)oc2ccc(S(=O)(=O)N3CCOCC3)cc12 (stereo unspecified),500,-3% (inactive),27.1% (inactive),76.4,-32.9% (inactive),110,-0.489 (inactive),-6.3e-05 (inactive),0.0079 (inactive),17.5% (inactive),14.6% (inactive)
O=C(C1CCCN(S(=O)(=O)c2cccnc2)C1)N1CCn2c1nc1ccccc12 (stereo unspecified),639,-11.6% (inactive),-20.6% (inactive),112,-57.5% (inactive),107,-0.595 (inactive),-2.6e-05 (inactive),0.00573 (inactive),-7.64% (inactive),-1.49% (inactive)
N#Cc1c(NC(=O)c2ccc(Br)o2)n(-c2ccccc2)c2nc3ccccc3nc12,275,-1.4% (inactive),14.7% (inactive),97.4,-63.2% (inactive),104,-0.502 (inactive),-2e-05 (inactive),0.0121 (active),19.9% (inactive),18.8% (inactive)
CCOC(=O)N1CCN(C(=O)c2ccc3nc4ccsc4c(=O)n3c2)CC1,542,9.1% (inactive),-30.4% (inactive),65.4,12.9% (inactive),95.5,-0.324 (inactive),-1.8e-05 (inactive),0.00717 (inactive),14.6% (inactive),44.2% (inactive)
CCOC(=O)C1=C(NC#N)OC(C)=C(C)C1c1ccc(O)cc1 (stereo unspecified),276,1% (inactive),-12.7% (inactive),117,15.8% (inactive),100,-0.487 (inactive),-1.5e-05 (inactive),0.00651 (inactive),20.5% (inactive),18.3% (inactive)
COc1ccc(OC)c(-c2nnc(SCC(=O)NC3CCCCC3)o2)c1,738,2.1% (inactive),13.9% (inactive),97.8,-24.5% (inactive),114,-0.574 (inactive),-1.4e-05 (inactive),0.00689 (inactive),-17.4% (inactive),0.755% (inactive)
CCOc1ccc(-c2c(C#N)c(N)nc3c2c(=O)n(C)c(=O)n3C)cc1OC,702,-1.1% (inactive),7.8% (inactive),108,-7.5% (inactive),103,-0.486 (inactive),-5.7e-05 (inactive),0.00459 (inactive),14.3% (inactive),16.4% (inactive)
CC1(C)CC(=O)CC(C2(O)C(=O)N(Cc3ccccc3)c3ccccc32)O1 (stereo unspecified),500,-2.4% (inactive),-3.9% (inactive),82.2,-9.4% (inactive),120,-0.548 (inactive),1.3e-05 (inactive),0.00527 (inactive),-9.58% (inactive),-5.31% (inactive)
O=S(c1ccsc1)c1ccsc1,444,6.5% (inactive),1.4% (inactive),95.8,13% (inactive),99.8,-0.497 (inactive),-4.1e-05 (inactive),0.00527 (inactive),19.8% (inactive),26.3% (inactive)
Cc1noc(C)c1CSc1nc2ccccc2s1,588,-2.3% (inactive),-7.7% (inactive),113,-4.7% (inactive),102,-0.515 (inactive),2.9e-05 (inactive),0.00595 (inactive),4.37% (inactive),-21.8% (inactive)
O=S(=O)(c1ccc(Br)s1)N1CCN(c2ccccc2)CC1,660,6.3% (inactive),0.1% (inactive),90.2,14.4% (inactive),102,-0.289 (inactive),-3e-05 (inactive),0.00522 (inactive),10.7% (inactive),13.7% (inactive)
COc1ccc(C(=O)Cn2nnc(-c3cccs3)n2)cc1,368,-7% (inactive),27.6% (inactive),89.5,-0.6% (inactive),100,-0.407 (inactive),-4.9e-05 (inactive),0.00512 (inactive),-2.35% (inactive),-30.5% (inactive)
CCCS(=O)(=O)N1CCN(C(=O)c2cccnc2)CC1,374,5.5% (inactive),-5.9% (inactive),98.3,18.3% (inactive),114,-0.431 (inactive),-6.9e-05 (inactive),0.0059 (inactive),8.38% (inactive),19.6% (inactive)
CCN(CC)CCNC(=O)CCn1c(=S)[nH]c2cc3c(cc2c1=O)OCO3,380,-3% (inactive),-16.9% (inactive),99.9,7.2% (inactive),114,-0.501 (inactive),-2.4e-05 (inactive),0.00645 (inactive),-5.94% (inactive),28.2% (inactive)
CCOc1ccc(C2CC(c3cccc(OC)c3)Nc3nc(N)nn32)cc1 (stereo unspecified),562,5.4% (inactive),15.4% (inactive),100,36.3% (inactive),97.4,-0.619 (inactive),7.9e-07 (inactive),0.00629 (inactive),-7.71% (inactive),-1.03% (inactive)
COc1ccc(C(C(=O)NC2CCCCC2)N2CCC3(CC2)OCCO3)cc1 (stereo unspecified),953,1.8% (inactive),-42.7% (inactive),132,-18.3% (inactive),135,-0.525 (inactive),-6.1e-05 (inactive),0.00579 (inactive),31.2% (inactive),89.5% (active)
COc1ccc(C(CNC(=O)c2cc(C)oc2C)N2CCOCC2)cc1 (stereo unspecified),711,-0.8% (inactive),-5.3% (inactive),103,-140% (inactive),145,-0.609 (inactive),-9.2e-06 (inactive),0.00615 (inactive),11.1% (inactive),15.8% (inactive)
